The campaign covered roughly 39,000 compounds. About 3,300 (8.5%) were called active. This is one part of a sample in which actives are shown more often than they occur.

The assay has as its system HepG2. As to the kind of experiment: cytotoxicity call (relative viability < 0.9). To be noted: 10 µM.
On to `COc1ccc(NC(=O)N2C[C@@H](O)COC[C@H]3O[C@@H](CC(=O)NCc4ccccc4OC)CC[C@@H]32)cc1`, for which the cytotoxicity call is “inactive”. Next, `COCCOC(=O)N1C(=O)[C@@]2(c3cc(C#Cc4ccc(OC)cc4)ccc31)[C@H](C(=O)N1CCCCCCC1)[C@H]1C(=O)O[C@H](c3ccccc3)[C@H](c3ccccc3)N1[C@@H]2c1ccc(OCCO)cc1`: “inactive”. The value for `COc1ccc(S(=O)(=O)N2C[C@H](O)COC[C@@H]3O[C@H](CC(=O)NCCCN(C)C)CC[C@H]32)cc1` was “inactive”. The value for `O=C(Nc1ccn([C@H]2O[C@H](CO)[C@@H](O)[C@@H]2O)c(=O)n1)c1ccccc1` was “inactive”; that for `C[C@@H]1CN([C@@H](C)CO)C(=O)c2cc(NC(=O)NC3CCCCC3)ccc2O[C@@H](C)CCCCO[C@H]1CN(C)C(=O)C1CCCCC1` was “active”. Take `C[C@@H]1CN([C@H](C)CO)C(=O)c2cc(NS(=O)(=O)c3ccccc3)ccc2O[C@@H](C)CCCCO[C@H]1CN(C)C(=O)Nc1ccccc1`: the cytotoxicity call was “inactive”. For the compound `Cc1noc(C)c1NC(=O)Nc1ccc2c(c1)CC(=O)N([C@H](C)CO)C[C@H](C)[C@@H](CN(C)C(=O)NC(C)C)O2`, the cytotoxicity call was “inactive”. With `COc1ccc(CN(C)C[C@@H]2OCCCC[C@H](C)Oc3ccc(NC(=O)Nc4ccc(F)cc4)cc3C(=O)N([C@H](C)CO)C[C@H]2C)cc1`, the cytotoxicity call was “inactive”. The value for `Cc1noc(C)c1NC(=O)Nc1cccc2c1O[C@H](CN(C)C(=O)Nc1ccc(C(F)(F)F)cc1)[C@@H](C)CN([C@@H](C)CO)C2=O` was “inactive”; that for `C[C@@H]1CCCCO[C@@H](CN(C)S(=O)(=O)c2cn(C)cn2)[C@H](C)CN([C@H](C)CO)C(=O)c2cc(N(C)C)ccc2O1` was “inactive”. As to `COc1ccc(CN2C[C@H](C)[C@H](OC)CN(C)C(=O)c3cc(NC(=O)c4nc5ccccc5s4)ccc3OC[C@@H]2C)cc1`, the cytotoxicity call is “inactive”. As to `COc1ccc(S(=O)(=O)Nc2ccc3c(c2)C(=O)N([C@H](C)CO)C[C@H](C)[C@H](CN(C)Cc2ccc(C(F)(F)F)cc2)OCCCC[C@H](C)O3)cc1`, the cytotoxicity call is “inactive”. The value for `COc1ccc(NC(=O)N(C)C[C@@H]2Oc3ccc(NC(=O)CCN4CCOCC4)cc3C(=O)N([C@@H](C)CO)C[C@@H]2C)cc1` was “inactive”.

For the compound `C[C@@H]1CCCCO[C@H](CN(C)S(=O)(=O)c2ccc(Cl)cc2)[C@@H](C)CN([C@@H](C)CO)C(=O)c2cc(NC(=O)Cc3ccccc3)ccc2O1`, the cytotoxicity call is “inactive”.

As to `O=C(C[C@H]1CC[C@H]2[C@@H](COC[C@@H](O)CN2C(=O)c2cccnc2)O1)NCC1CC1`, the cytotoxicity call was “inactive”. The value for `C[C@H]1CN([C@@H](C)CO)S(=O)(=O)c2ccc(-c3ccncc3)cc2O[C@H]1CN(C)S(=O)(=O)c1ccccc1F` was “inactive”. Next, `COc1ccc(CN(C)C[C@H]2OCCCC[C@@H](C)Oc3ccc(NC(=O)NC4CCCCC4)cc3C(=O)N([C@H](C)CO)C[C@H]2C)cc1`: “active”; `Brc1ccc2nc(N3CCCN(Cc4ccccc4)CC3)nc(NC3CCN(Cc4ccccc4)CC3)c2c1`: “active”; `C[C@@H]1CN([C@@H](C)CO)C(=O)c2cc(NC(=O)Nc3ccc(C(F)(F)F)cc3)ccc2O[C@@H]1CN(C)Cc1ccc2c(c1)OCO2`: “active”. For the compound `COc1ccc2c3c([nH]c2c1)[C@H](CO)N(Cc1cc(ccc1F)F)C[C@]13CCN(CC1)C(=O)CN(C)C`, the cytotoxicity call was “inactive”.

`C[C@@H]1CN([C@@H](C)CO)C(=O)c2cc(C#Cc3ccccc3F)cnc2O[C@H]1CN(C)C(=O)Cc1ccncc1`: the cytotoxicity call was “inactive”. The value for `Cc1noc(C)c1NC(=O)Nc1ccc2c(c1)C(=O)N([C@H](C)CO)C[C@H](C)[C@H](CN(C)S(=O)(=O)c1cn(C)cn1)O2` was “inactive”; that for `C[C@H]1CN([C@@H](C)CO)S(=O)(=O)c2ccc(C3=CCCC3)cc2O[C@@H]1CN(C)S(=O)(=O)c1cn(C)cn1` was “inactive”; that for `C[C@H]1CN([C@@H](C)CO)S(=O)(=O)c2ccc(C#Cc3ccc(F)cc3)cc2O[C@@H]1CN(C)C(=O)CN(C)C` was “inactive”. As for `NC(=CS(=O)(=O)Cc1ccc(F)cc1)NO`, the cytotoxicity call was “active”. With `C[C@@H]1CN([C@@H](C)CO)C(=O)c2cccc(NC(=O)Nc3ccc(C(F)(F)F)cc3)c2O[C@@H]1CN(C)Cc1ccc(-c2ccccc2)cc1`, the cytotoxicity call is “inactive”. As to `CCc1nn(CCCN2CCN(c3cccc(Cl)c3)CC2)c(=O)n1CCOc1ccccc1`, the cytotoxicity call is “active”. Take `C[C@@H]1CN([C@@H](C)CO)C(=O)c2cc(NS(=O)(=O)c3ccc(F)cc3)ccc2O[C@@H](C)CCCCO[C@H]1CN(C)Cc1ccc2c(c1)OCO2`: the cytotoxicity call was “inactive”. Next, `COc1ccc(NC(=O)Nc2ccc3c(c2)C(=O)N([C@H](C)CO)C[C@H](C)[C@@H](CN(C)CC2CC2)OCCCC[C@@H](C)O3)cc1`: “inactive”; `CCN(CC)CCOC(=O)C1(C2CCCCC2)CCCCC1.Cl`: “inactive”. Next, `COc1ccc(NC(=O)N(C)C[C@@H]2OCCCC[C@@H](C)Oc3ccc(NC(=O)CCC(F)(F)F)cc3C(=O)N([C@@H](C)CO)C[C@H]2C)cc1`: “inactive”; `C[C@H]1CN([C@@H](C)CO)C(=O)c2cc(NC(=O)Nc3ccc4c(c3)OCO4)ccc2O[C@H]1CN(C)Cc1ccc(-c2ccccc2)cc1`: “inactive”.

For the compound `C[C@@H]1CN([C@@H](C)CO)C(=O)c2cc(NC(=O)c3ccccc3)ccc2O[C@@H](C)CCCCO[C@@H]1CN(C)CC1CCCCC1`, the cytotoxicity call is “inactive”.

With `Cn1c(O)cc(=O)n(C)c1=O`, the cytotoxicity call was “inactive”. Next, `C[C@H]1CN([C@@H](C)CO)C(=O)Cc2cc(NC(=O)Nc3ccc(C(F)(F)F)cc3)ccc2O[C@@H]1CN(C)C(=O)Nc1cccc2ccccc12`: “inactive”; `COc1ccc(NC(=O)Nc2ccc3c(c2)C(=O)N([C@H](C)CO)C[C@@H](C)[C@@H](CN(C)Cc2ccc(C(F)(F)F)cc2)OCCCC[C@@H](C)O3)cc1`: “active”. Consider `C[C@@H]1CN([C@H](C)CO)C(=O)c2cc(NC(=O)NC3CCCCC3)ccc2O[C@@H](C)CCCCO[C@@H]1CN(C)C(=O)c1ccccc1`, for which the cytotoxicity call was “inactive”. With `C[C@@H]1CN([C@@H](C)CO)C(=O)Cc2cc(NC(=O)CCCCCC(=O)Nc3ccccc3N)ccc2O[C@@H]1CN(C)C(=O)Nc1ccc(F)cc1`, the cytotoxicity call was “inactive”. The value for `C[C@@H]1CN([C@@H](C)CO)C(=O)c2cc(NS(C)(=O)=O)ccc2O[C@@H](C)CCCCO[C@@H]1CN(C)C(=O)CCCN(C)C` was “inactive”; that for `CC(C)(c1cc(Br)c(O)c(Br)c1)c1cc(Br)c(O)c(Br)c1` was “inactive”.

Turning to `COc1ccc(NC(=O)N(C)C[C@H]2OCCCC[C@H](C)Oc3ccc(NC(=O)C4CCCCC4)cc3C(=O)N([C@H](C)CO)C[C@H]2C)cc1`, the cytotoxicity call was “inactive”.

For `Nc1ccn[nH]1`, the cytotoxicity call was “inactive”. Regarding `COc1ccc(S(=O)(=O)Nc2ccc3c(c2)C(=O)N([C@@H](C)CO)C[C@H](C)[C@@H](CN(C)C(=O)Nc2ccc(F)cc2)OCCCC[C@@H](C)O3)cc1`, the cytotoxicity call is “active”.

Consider `C[C@H]1CN([C@@H](C)CO)C(=O)c2cccc(NC(=O)Nc3ccc(F)cc3)c2O[C@H]1CN(C)Cc1ccc(Cl)c(Cl)c1`, for which the cytotoxicity call was “inactive”. Turning to `N[C@@H]1CC[C@@H](c2ccc(Cl)c(Cl)c2)c2ccccc21`, the cytotoxicity call is “active”.

With `C[C@H]1CN([C@@H](C)CO)C(=O)c2cc(C#CCN(C)C)cnc2O[C@@H]1CN(C)S(=O)(=O)c1cn(C)cn1`, the cytotoxicity call was “inactive”. With `C[C@H]1CN([C@@H](C)CO)C(=O)c2cc(NS(C)(=O)=O)ccc2O[C@@H]1CN(C)S(=O)(=O)c1ccc(Cl)cc1`, the cytotoxicity call was “active”. The value for `C[C@@H]1CN([C@@H](C)CO)C(=O)Cc2cc(NC(=O)Nc3ccc(C(F)(F)F)cc3)ccc2O[C@H]1CN(C)C(=O)NC1CCCCC1` was “inactive”.

As to `C[C@@H]1CCCCO[C@H](CN(C)C(=O)C2CCCCC2)[C@@H](C)CN([C@@H](C)CO)C(=O)c2cc(NC(=O)Nc3ccccc3)ccc2O1`, the cytotoxicity call is “active”. Next, `C[C@@H]1CCCCO[C@@H](CN(C)C(=O)Nc2ccc(C(F)(F)F)cc2)[C@H](C)CN([C@H](C)CO)C(=O)c2cc(NC(=O)Nc3ccc(F)cc3)ccc2O1`: “active”; `O=C(C[C@@H]1C[C@@H]2c3cc(NC(=O)Nc4ccc(C(F)(F)F)cc4)ccc3O[C@@H]2[C@H](CO)O1)NC1CCCCC1`: “active”; `Cc1ccc(S(=O)(=O)N(C)C[C@H]2Oc3ccc(NS(C)(=O)=O)cc3C(=O)N([C@@H](C)CO)C[C@H]2C)cc1`: “inactive”. Take `Cc1noc(C)c1NC(=O)Nc1ccc2c(c1)C(=O)N([C@H](C)CO)C[C@@H](C)[C@@H](CN(C)Cc1ccc3c(c1)OCO3)OCCCC[C@H](C)O2`: the cytotoxicity call is “inactive”.

As to `COc1ccc(NC(=O)N(C)C[C@H]2Oc3ccc(NC(=O)CCN4CCOCC4)cc3CC(=O)N([C@H](C)CO)C[C@H]2C)cc1`, the cytotoxicity call is “inactive”. The value for `Cn1cnc(S(=O)(=O)N2C[C@H](O)COC[C@H]3O[C@H](CC(=O)NCc4ccc(F)cc4)CC[C@@H]32)c1` was “inactive”; that for `COc1cccc(NC(=O)N(C)C[C@@H]2Oc3ncc(C#Cc4ccncc4)cc3C(=O)N([C@@H](C)CO)C[C@H]2C)c1` was “inactive”. Consider `C[C@@H]1CN([C@H](C)CO)C(=O)c2cccc(NC(=O)NC3CCCCC3)c2O[C@H]1CN(C)S(=O)(=O)c1cn(C)cn1`, for which the cytotoxicity call is “inactive”. Next, `N#CN=C1NC(=O)CC(=O)N1`: “inactive”.

These data come from the antibiotic and cytotoxicity screens of Wong et al. (2023).
